# ELG1 genotox = inducers of genotoxicity in HEK293T ELG1-luciferase cells. Potency, µM (titrated, usually from 46 µM), for inactives: at the top dose activity change, positive = activation, usual class: activators. actives 1.3% (n = 330,000). HEK293T ELG1-luciferase reporter, luminescence, 16 h; also: % of control where 0% means no effect; nearly all actives have a fitted effect of over 60% in size
#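 HEK293T cells expressing luciferase-tagged ELG1 were treated with compound or DMSO for 16 hr at 37°C. Luciferase activity was then read after 30 min with ONE-Glo at room temperature; rising signal flags genetic stress.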
# Rab9 promoter act = Rab9 promoter activation; Potency, µM (doses to about 9.22 µM), inactives show at the top dose activation, negative = inhibition, hits mostly activators; actives 2.8% (n = 320,000); Huh7 Rab9 promoter-luciferase reporter, luminescence, 24 h; also: % of control where 0% means no effect; nearly all actives have a fitted effect of over 60% in size
#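 Steps: seed 1500 Huh7 Rab9-luc cells per well, rest 2 h at 37 °C; add compound in DMSO; incubate 24 h; add luciferase reagent, 10 min ambient; read luminescence.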
# SMN2 splice up = SMN2 splice variant enhancement | HEK293 SMN2-luciferase splicing reporter, luminescence, 30-36 h | Potency, µM (doses to about 46.1 µM), for inactives: at the top dose activity change, positive = activation, hits mostly activators | actives 2.8% (n = 210,000); also: % of control where 0% means no effect; nearly all actives have a fitted effect of over 55% in size
#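 HEK293 cells carry an SMN2 minigene-luciferase reporter in which exon 7 inclusion puts luciferase in frame. Cells were seeded at 2000 cells/well, attached for 10-12 hours, then exposed to compounds for 30-36 hours at 37C before ONE-Glo luminescence.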
# NPC1 promoter act = activates the NPC1 promoter; Huh7 NPC1 promoter luciferase reporter, 24 h; AID 485313; actives 2.4% (n = 320,000); Potency, µM (top dose mostly 9.22 µM), without a hit: at the highest dose activation, hits mostly activators; also: % of control where 0% means no effect; nearly all actives have a fitted effect of over 60% in size
#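 Quantitative HTS used a cell-based reporter: Huh7 cells stably bearing the NPC1 promoter upstream of luciferase were treated with compounds for 24 h, and promoter activation was read as luminescence.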
# FLuc modulator = firefly luciferase modulation, counter-screen for miR-21 project; P08659; actives 6.9% (n = 360,000); Potency, µM (highest dose often 57.5 µM), inactives show top-dose activity change, negative = inhibition, most hits filed as inhibitors; purified FLuc, Km substrates, luminescence inhibition;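 also: plate controls were vehicle for no effect and reference inhibitor for full effect; nearly all actives have a fitted effect of over 55% in size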
# Target sequence (P08659 whole entry, looked up): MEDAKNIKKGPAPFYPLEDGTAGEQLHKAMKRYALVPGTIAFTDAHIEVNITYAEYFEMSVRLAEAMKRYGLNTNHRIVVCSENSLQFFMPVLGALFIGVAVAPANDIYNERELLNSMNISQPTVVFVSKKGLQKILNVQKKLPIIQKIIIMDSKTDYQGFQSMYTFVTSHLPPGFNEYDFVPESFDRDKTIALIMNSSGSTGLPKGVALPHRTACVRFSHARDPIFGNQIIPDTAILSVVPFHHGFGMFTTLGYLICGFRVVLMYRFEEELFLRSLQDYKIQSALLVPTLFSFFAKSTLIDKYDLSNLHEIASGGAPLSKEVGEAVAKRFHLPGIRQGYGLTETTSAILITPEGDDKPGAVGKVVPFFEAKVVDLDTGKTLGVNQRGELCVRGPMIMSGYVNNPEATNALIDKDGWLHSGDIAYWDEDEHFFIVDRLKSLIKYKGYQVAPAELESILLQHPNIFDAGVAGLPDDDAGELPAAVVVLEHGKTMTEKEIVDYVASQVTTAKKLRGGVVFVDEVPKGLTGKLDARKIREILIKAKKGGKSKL
#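 Purified P. pyralis luciferase (10nM final) with 10uM D-luciferin and 10uM ATP (Km levels) in 50mM Tris acetate pH 7.5, 10mM Mg acetate, 0.01% Tween-20, 0.05% BSA; qHTS 6-point titration, ~60 µM downward; luminescence read.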
# Active calls of the source: *; ? = inconclusive; / = no result shown; ! = repeats disagree; [ ] = another dose, or the depositor's remark. Hits are enriched below; roughly 7.4% of the tested compounds scored in any of these assays. Calls follow the shape of the dose curve; as a rule, active = well fitted curve in the direction sought with a large enough effect; inconclusive = small, poorly fitted or top-dose-only effect, or another doubt; inactive = no such curve, though single readings can be large; an effect the other way counts as inactive or inconclusive. Potency is read from the fitted curve at half-maximal effect.
SMILES,ELG1 genotox,Rab9 promoter act,SMN2 splice up,NPC1 promoter act,FLuc modulator
Cc1ccc2c(COC(=O)c3ccccc3F)cc(=O)oc2c1,2.1µM*,?,/,?,0.19µM*
CC(C)(C)C(=O)NC(=S)Nc1sc2c(c1C#N)CCCCC2,13%,22%,-13%,27%,?
CN(C)Cc1cccc([N+](=O)[O-])c1O,-2%,0%,/,-1%,-1%
CCOC(=O)c1c(C)[nH]c(C)c1S(=O)(=O)N1CCCC(C(=O)N2CCN(c3cccc(C)c3C)CC2)C1 (configuration not stated),/,/,/,/,-10%
COc1cc(/C=C2/C(=O)NN(c3ccc(F)cc3)C2=O)cc(Cl)c1O,0%,0%,/,-1%,21µM*
O=C(CNS(=O)(=O)c1cccc(Cl)c1)Nc1ccc(-c2nc3ccccc3s2)cc1,8.2µM*,1.6µM*,4.5µM*,?,15µM*
CN/N=C(\Cc1nc2ccccc2[nH]1)c1ccc([N+](=O)[O-])cc1,13%,?,?,?,17µM*
COc1ccc(N2C(=O)C(CC(N)=O)N(NC(=O)c3cccc(OC)c3)C2=S)cc1 (configuration not stated),4%,-3%,1%,0%,-10%
C/C(=N/NC(=O)C1CCCN1C(=O)c1ccc([N+](=O)[O-])cc1)c1ccc(Br)cc1 (configuration not stated),-5%,2%,/,-5%,6%
COc1cccc(-c2nc(-c3ccc(-c4ccccc4)nc3OC)no2)c1,/,/,1%,/,2.4µM*
COC(=O)[C@@]12CCCCN1[C@H](c1ccc(-c3ccc(F)cc3)c(OC)c1)[C@@H]1C(=O)N(C)C(=O)[C@@H]12,-6%,-5%,/,-1%,4%
COc1ccc(OC)c(NC(=O)CSc2nccn2Cc2ccco2)c1,5%,2%,/,4%,15µM*
Cc1ccccc1CSc1nnc(C)n1N,3%,8%,/,-1%,-2%
CC(=O)Nc1cccc(C(=O)Nc2ccccc2C(=O)O)c1,-1%,8%,5%,-1%,24µM*
COc1ccc(-c2coc3cc(OC4OC(CO)C(O)C(O)C4O)cc(O)c3c2=O)cc1 (configuration not stated),?,2.8µM*,/,2.8µM*,?
CCN(C(=O)CSc1nc(-c2ccc(C(C)C)cc2)no1)c1ccccc1,/,/,/,/,9.5µM*
O=C(COC(=O)/C=C/c1ccccc1)NCCC1=CCCCC1,5%,0%,-7%,-2%,5%
COc1ccc(-c2cc(=O)oc3cc(O)ccc23)cc1,-9%,0%,/,3%,-5%
COc1cc(OC)cc(C(=O)Nc2cccc(C(C)=O)c2)c1,?,18%,10%,15%,?
Cn1ccc(NC(=O)Nc2ccc(Cl)cc2Cl)n1,?,?,14µM*,?,15µM*
C/C(CC(=O)N1CCN(C=O)CC1)=N\NC(=O)c1ccc([N+](=O)[O-])cc1,6%,-6%,/,0%,?
FC(F)(F)COc1ccc(-c2nnc(SCc3ccccc3)o2)cn1,6%,26%,/,9%,-5%
COc1cccc(C2=NN(S(C)(=O)=O)C(c3cccs3)C2)c1 (configuration not stated),15%,2.8µM*,/,23%,?
C/C(=N\Nc1ncnc2sc(C)c(C)c12)c1ccccn1,?,8%,/,?,5.4µM*
Cc1nc(N)sc1N=Nc1ccc(Br)cc1,?,1.3µM*,?,2.2µM*,4.3µM*
SMILES,ELG1 genotox,Rab9 promoter act,SMN2 splice up,NPC1 promoter act,FLuc modulator
COc1cc(/C=N/NC(=O)c2ccc(-n3cccc3)cc2)ccc1O,0%,-7%,29%,-6%,21µM*
Cc1cc(=O)n2[nH]c(N)c(N=Nc3ccccc3)c2n1,-6%,2%,18%,-2%,?
O=C(Nc1nnc(-c2ccccc2)o1)c1cccc(N2C(=O)CCC2=O)c1,0%,1%,-4%,-1%,?
COc1ccc(/C=C(\CC(=O)O)c2nc3ccccc3o2)cc1,16µM*,?,30%,2%,9.5µM*
COC(=O)/C=C1\S/C(=N/NC(=O)c2ccccc2)NC1=O,8%,-1%,?,0%,?
CCCCOc1ccc(C(=O)N(Cc2nc(-c3ccc(Cl)cc3)no2)C(C)C)cc1,/,/,4%,/,-1%
c1ccc(-c2nn[nH]n2)nc1,0%,5%,/,-2%,-1%
Cn1nnc2cc(C(=O)Nc3ccc(Cl)cc3)ccc21,?,3.5µM*,18%,?,-14%
FCCCOc1ccc(-c2nccc(-c3ccc(Br)cc3)n2)cc1,0%,-4%,-12%,-1%,-2%
Cc1[nH]cnc1C(=O)N/N=C/c1c(Cl)cccc1Cl,24%,?,/,?,15µM*
COC(=O)c1cc(C)nc(Sc2ccccc2N)n1,-4%,8%,/,-2%,12µM*
NC(=O)C1CCN(c2nc(-c3ccc([N+](=O)[O-])cc3)cs2)CC1,/,/,/,/,1%
O=C(/C=C\c1ccco1)c1ccc(NC(=O)c2ccco2)cc1,?,?,/,?,11µM*
COCCCNC(=O)c1ccc(NC(=O)N2CCCCc3ccccc32)cc1,/,/,/,/,-2%
O=C(N[C@@H](Cc1c[nH]c2ccccc12)C(=O)O)c1ccc(Cl)cc1,-4%,12%,6%,-1%,17µM*
O=C(CCNC(=O)c1ccc([N+](=O)[O-])cc1)NC1CCCc2ccccc21 (configuration not stated),-4%,4%,/,6%,3%
Cc1[nH]c(N=Nc2ccccc2)nc1N=Nc1ccccc1,8%,-4%,/,0%,6µM*
Cc1cccc(C(=O)NC2CCN(C(=O)Nc3ccc(F)cc3)CC2)c1,0%,4%,/,2%,4%
O=C(CSc1nc2ccccc2o1)c1ccccc1,11%,?,17%,?,11µM*
Cc1[nH]n(-c2ccccc2)c(=O)c1N=Nc1cccc([N+](=O)[O-])c1,0%,19%,/,27%,13µM*
CC1CCN(S(=O)(=O)c2cccc(C(=O)NCc3cccs3)c2)CC1,-2%,-1%,6%,-4%,-1%
CC(OC(=O)CCC(=O)c1ccc(F)cc1)C(=O)NC1CCCCC1C (configuration not stated),1%,1%,/,-4%,6%
Cc1cc(=O)oc(C)c1C(=O)OCC(=O)c1ccc2ccccc2c1,1%,12%,-21%,15%,3.4µM*
Cc1ccc(Nc2cc(-n3nc(C)cc3C)ncn2)c(C)c1,-6%,-3%,-21%,0%,1%
Cc1cccc2c(N=Nc3ccccc3)c(O)[nH]c12,5.2µM*,2µM*,/,1.4µM*,1.5µM*
CCCCNC(=O)CCC(=O)Nc1ccc2nc(N3CCCCC3)cc(C)c2c1,9%,?,7.1µM*,?,15µM*
Cc1ccc(C(=O)Nc2cccc(N3C(=O)C4CCC(C)CC4C3=O)c2)cc1 (configuration not stated),5%,23%,/,1%,7.6µM*
